Measurements from PubChem BioAssay.
Values joined by “and” are separate entries in the source; they are usually repeats but may differ in a detail not shown here. Equal entries are not always repeated. Inconclusive results are not listed. Active and inactive are the calls of the source.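 How the source made its calls, unless noted: active means compounds whose cell count with miR-34 switched on is under 0.7 times the count with it off; inactive means the rest.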

What was measured:
[1] = P. berghei load reduction in hepatocytes – cell-based, HepG2, luciferase luminescence, HepG2 viability, primary screen (AID 624349; in the data active means parasite load remaining mostly below about 12%, no sharp cut-off; inactive means mostly above about 10%;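 further: 100% = mean of DMSO negative control wells on the same plate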); conditions: P. berghei liver stage in HepG2, luciferase luminescence, concentration not given here; parasite load remaining: stronger effect = lower value; viability: measured here: HepG2 viability without parasites
[2] = EMT-state selective cytotoxicity in co-culture – imaging, PC-3E GFP, TEM4-18 mCherry, primary screen (AID 1345086;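 active means compounds killing one labelled cell type while sparing the other, by normalised counts and ratio limits, not self-fluorescent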;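 on all read-outs here: cells exposed to compound for 72 h before imaging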;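 on red/green cell ratio (normalised): normalised mesenchymal count divided by normalised epithelial count so high means epithelial killing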); conditions: PC-3E GFP / TEM4-18 mCherry co-culture, imaging cell counts, at 1 µM; for red/green cell ratio (normalised): actives lie on both sides, counts scaled to control wells, 1 = unselective
[3] = viability loss in pontine glioma line – cell-based, SU-DIPG-XVII, MIPE5.0, CellTiter-Glo, qHTS, dose response (AID 1347060; cut-off not given, nearly all actives have AC50 up to about 26 µM;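 on AC50: cells exposed to compound for 48 hours before viability readout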); conditions: CellTiter-Glo ATP luminescence
[4] = viability loss in pontine glioma line – cell-based, SU-DIPG-XIII, MIPE5.0, CellTiter-Glo, qHTS, dose response (AID 1347064; cut-off not given, nearly all actives have AC50 up to about 23 µM;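 on AC50: cells exposed to compound for 48 hours before the viability read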); conditions: CellTiter-Glo ATP luminescence
[5] = viability loss in pontine glioma line – cell-based, SU-DIPG-XXV, MIPE5.0, CellTiter-Glo, qHTS, dose response (AID 1347065; cut-off not given, nearly all actives have AC50 up to about 26 µM;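 further: cells exposed to compound for 48 hours before ATP readout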); conditions: CellTiter-Glo ATP luminescence
[6] = JHH-DIPG-1 glioma cell viability, MIPE5.0 library, CellTiter-Glo luminescence, qHTS (AID 1347067; cut-off not given, nearly all actives have AC50 up to about 26 µM;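 further: cells exposed to compound for 48 hours before readout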); conditions: JHH-DIPG-1 glioma viability, CellTiter-Glo ATP luminescence
[7] = growth inhibition of DIPG cells – cell-based, MIPE5.0 library, qHTS (AID 1347068; cut-off not given, nearly all actives have IC50 up to about 30 µM;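 on IC50: cells exposed to compound for 48 hours before viability readout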); conditions: SU-DIPG-XXV viability
[8] = viability loss with induced miR-34 in A549 – imaging, A549 dox-inducible miR-34, nuclei and caspase counts, primary screen (AID 1347080); conditions: A549 miR-34 inducible, Hoechst nuclei count, 48 h
[9] = MELAS cybrid and Rieske KO viability enhancers – cell-based, MELAS cybrids, Rieske KO mouse fibroblasts, CellTiter-Glo, primary screen (AID 1508586;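 active means mean z-score across replicates of 1.96 or higher in either the MELAS or the Rieske mutant cell line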;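 further: z relative to plate mean and SD of compound and empty wells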); conditions: low glucose
[10] = galactose survival enhancers in mitochondrial complex I cybrids – cell-based, galactose medium, ATP luminescence, primary screen (AID 1645843;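 active means z-score of at least 1.8 in each of two replicates, scored against plate mean and spread of sample wells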;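 further: positive z means more ATP and so rescue of galactose-driven cybrid death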); conditions: complex I mutant cybrid cells, 72 h, stronger effect = higher value
[11] = viability loss in pontine glioma line – cell-based, JHH-DIPG-1, MIPE4.0, CellTiter-Glo, qHTS, dose response (AID 1347062; cut-off not given, nearly all actives have AC50 up to about 27 µM); conditions: JHH-DIPG-1 viability, CellTiter-Glo ATP luminescence
[12] = viability loss in pontine glioma line – cell-based, SU-DIPG-IV, MIPE4.0, CellTiter-Glo, qHTS, dose response (AID 1347063; cut-off not given, nearly all actives have AC50 up to about 30 µM;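 further: compound exposure lasted 48 hours before the viability readout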); conditions: CellTiter-Glo ATP luminescence
[13] = growth inhibition of DIPG cells – cell-based, MIPE4.0 library, CellTiter-Glo luminescence, qHTS (AID 1347066; cut-off not given, nearly all actives have AC50 up to about 30 µM;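 further: cells exposed to compound for 48 hours before readout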); conditions: SU-DIPG-VI viability, CellTiter-Glo ATP luminescence
[14] = viability loss in pontine glioma line – cell-based, SU-DIPG-XIII, MIPE4.0, CellTiter-Glo, qHTS, dose response (AID 1347061; cut-off not given, nearly all actives have AC50 up to about 37 µM;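 further: cells exposed to compound for 48 hours before readout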); conditions: CellTiter-Glo ATP luminescence
[15] = molecular target: NAD(+) hydrolase SARM1 (Homo sapiens) (UniProt Q6SZW1); assay: blocking NAD cleavage by SARM1 SAM-TIR – cell lysate, NAD-Glo luminescence (AID 1508614;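 active means compound whose remaining NAD level is above about 45 nM, limit read from the data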); conditions: SAM-TIR HEK293T lysate NADase, at 1 µM, stronger effect = higher value
Sequence of NAD(+) hydrolase SARM1 (Homo sapiens) (Q6SZW1 whole entry, looked up, the tested form may be a part): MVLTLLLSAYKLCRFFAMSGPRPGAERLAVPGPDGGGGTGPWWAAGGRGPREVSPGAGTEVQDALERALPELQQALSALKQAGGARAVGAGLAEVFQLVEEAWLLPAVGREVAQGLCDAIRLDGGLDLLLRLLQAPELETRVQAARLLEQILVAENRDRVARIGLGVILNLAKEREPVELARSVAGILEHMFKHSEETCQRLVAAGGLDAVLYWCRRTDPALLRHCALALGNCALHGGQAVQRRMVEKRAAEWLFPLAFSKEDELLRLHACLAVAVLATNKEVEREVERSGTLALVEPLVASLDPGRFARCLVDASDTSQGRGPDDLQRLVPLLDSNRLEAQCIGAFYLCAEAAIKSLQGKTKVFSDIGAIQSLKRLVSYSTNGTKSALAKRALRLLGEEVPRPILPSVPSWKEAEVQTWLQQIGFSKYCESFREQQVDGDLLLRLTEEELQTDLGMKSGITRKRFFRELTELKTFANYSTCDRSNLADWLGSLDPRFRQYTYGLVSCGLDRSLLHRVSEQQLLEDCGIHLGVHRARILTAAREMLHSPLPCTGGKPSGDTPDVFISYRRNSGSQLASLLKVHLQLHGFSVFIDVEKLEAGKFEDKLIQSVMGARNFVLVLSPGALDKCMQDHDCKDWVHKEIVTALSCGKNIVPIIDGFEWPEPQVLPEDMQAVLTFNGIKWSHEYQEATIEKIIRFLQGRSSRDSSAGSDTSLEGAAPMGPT

[16] = molecular target: Mitogen-activated protein kinase 7 (Homo sapiens) (UniProt Q13164); assay: Gal4-ERK5 driven luciferase induction – cell-based, HTS, primary screen (AID 1508626;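 active means luciferase signal above three times the same-plate solvent-only control wells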;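 further: luciferase driven by Gal4-ERK5 fusion binding five Gal4 sites before minimal TATA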); conditions: HeLa Gal4-ERK5 transactivation, 18 h, at 5 µM, stronger effect = higher value
Sequence of Mitogen-activated protein kinase 7 (Homo sapiens) (Q13164 whole entry, looked up, the tested form may be a part): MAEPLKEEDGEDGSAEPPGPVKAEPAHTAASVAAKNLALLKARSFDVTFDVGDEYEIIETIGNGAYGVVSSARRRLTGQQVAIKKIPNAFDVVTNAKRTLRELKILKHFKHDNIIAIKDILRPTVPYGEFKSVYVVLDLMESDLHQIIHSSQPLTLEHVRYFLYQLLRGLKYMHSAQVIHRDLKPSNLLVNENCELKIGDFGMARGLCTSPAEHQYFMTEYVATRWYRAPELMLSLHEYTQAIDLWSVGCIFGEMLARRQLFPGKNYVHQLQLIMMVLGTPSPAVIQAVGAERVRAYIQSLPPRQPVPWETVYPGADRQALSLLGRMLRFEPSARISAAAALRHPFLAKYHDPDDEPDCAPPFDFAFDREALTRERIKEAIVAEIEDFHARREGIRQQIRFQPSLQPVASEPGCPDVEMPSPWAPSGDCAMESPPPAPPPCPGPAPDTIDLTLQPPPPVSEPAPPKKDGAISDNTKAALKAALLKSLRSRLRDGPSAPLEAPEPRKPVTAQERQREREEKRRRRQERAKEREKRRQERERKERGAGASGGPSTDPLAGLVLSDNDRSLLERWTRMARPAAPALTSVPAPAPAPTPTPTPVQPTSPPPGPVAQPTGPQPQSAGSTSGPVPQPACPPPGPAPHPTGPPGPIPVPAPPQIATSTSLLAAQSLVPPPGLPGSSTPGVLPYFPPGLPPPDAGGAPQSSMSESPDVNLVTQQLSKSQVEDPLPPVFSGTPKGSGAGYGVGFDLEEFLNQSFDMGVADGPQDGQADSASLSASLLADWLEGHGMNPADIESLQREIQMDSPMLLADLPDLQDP

[17] = measured here: epithelial PC-3E GFP cell survival
[18] = measured here: mesenchymal TEM4-18 mCherry cell survival
[19] = stronger effect = lower value, cell number ratio, induced over uninduced
[20] = measured here: relative caspase fold change +Dox/-Dox
[21] = measured here: total cells with miR-34 induction, stronger effect = lower value
[22] = measured here: total cells without miR-34 induction
[23] = MELAS cybrid survival, CellTiter-Glo 48 h, stronger effect = higher value
[24] = Rieske KO mouse fibroblast survival, CellTiter-Glo 72 h

CC[C@]1(O)CC2CN(CCc3c([nH]c4ccccc34)[C@@](C(=O)OC)(c3cc4c(cc3OC)N(C)[C@H]3[C@@](O)(C(=O)OC)[C@H](OC(C)=O)[C@]5(CC)C=CCN6CC[C@]43[C@@H]65)C2)C1 (stereo partly drawn)
parasite load remaining [1]: 45.7% (inactive) and 54.9% (inactive) | viability [1]: 113% and 91% | red/green cell ratio (normalised) [2]: 1.24 (inactive) | normalised cell number [2, 17]: 0.16 | normalised cell number [2, 18]: 0.2 | AC50 [3]: 20.9 nM (active) | AC50 [4]: 83.3 nM (active) | AC50 [5]: 14.8 nM (active) | AC50 [6]: 46.8 nM (active) | IC50 [7]: 3320 nM (active) | fold change [8, 19]: 1.13 (inactive) and 1.04 (inactive) | fold change [8, 20]: 2.66 and 1.23 | cell count [8, 21]: 1730 and 1930 | cell count [8, 22]: 1530 and 1860 | z-score [9, 23]: -2.11 (inactive) | z-score [9, 24]: 1.21 | z-score [10]: -1.85 (inactive)

O=c1ccn([C@@H]2O[C@H](CO)[C@@H](O)[C@H]2O)c(=O)[nH]1
red/green cell ratio (normalised) [2]: 0.9 (inactive) | normalised cell number [2, 17]: 1 | normalised cell number [2, 18]: 0.9 | outcome [3]: inactive | outcome [11]: inactive | outcome [12]: inactive | outcome [4]: inactive | outcome [5]: inactive | outcome [13]: inactive | outcome [7]: inactive

CC(=O)c1ccc2c(c1)Sc1ccccc1N2CCCN1CCN(CCO)CC1
red/green cell ratio (normalised) [2]: 1.02 (inactive) | normalised cell number [2, 17]: 1.21 | normalised cell number [2, 18]: 1.23 | fold change [8, 19]: 0.952 (inactive) | fold change [8, 20]: 0.758 | cell count [8, 21]: 8860 | cell count [8, 22]: 9300

C[C@@H]1CC2C3CCC4=CC(=O)C=C[C@]4(C)[C@@]3(F)[C@@H](O)C[C@]2(C)[C@H]1C(=O)CO (stereo partly drawn)
red/green cell ratio (normalised) [2]: 1.08 (inactive) | normalised cell number [2, 17]: 1.08 | normalised cell number [2, 18]: 1.16 | fold change [8, 19]: 0.893 (inactive) and 0.821 (inactive) | fold change [8, 20]: 0.943 and 1.01 | cell count [8, 21]: 6390 and 5470 | cell count [8, 22]: 7160 and 6670

CC(C)(CO)[C@@H](O)C(=O)NCCC(=O)O
parasite load remaining [1]: 90.7% (inactive) and 34.6% (inactive) | viability [1]: 107% and 75% | red/green cell ratio (normalised) [2]: 1.39 (inactive) | normalised cell number [2, 17]: 0.63 | normalised cell number [2, 18]: 0.88 | outcome [3]: inactive | outcome [14]: inactive | outcome [11]: inactive | outcome [12]: inactive | outcome [4]: inactive | outcome [13]: inactive | outcome [6]: inactive | outcome [7]: inactive | fold change [8, 19]: 0.92 (inactive) and 0.869 (inactive) and 0.91 (inactive) | fold change [8, 20]: 0.716 and 3.95 and 1.15 | cell count [8, 21]: 9860 and 12000 and 9850 | cell count [8, 22]: 10700 and 13800 and 10800 | z-score [9, 23]: -0.406 (inactive) and -0.744 (inactive) | z-score [9, 24]: 0.568 and -1.28 | remaining NAD [15]: 10 nM (inactive) | luciferase signal [16]: 68 AU (inactive) | z-score [10]: -0.065 (inactive)
